Results: PubChem BioAssay (NCATS)
Several values for one entry are separate records, joined by “and”; a condition that tells them apart may be missing. Identical values can stand only once. Records with an inconclusive call do not appear. Activity calls are given as the source filed them. Unless noted, the call rests on the fitted dose curve; in most records, active means well fitted curve in the direction sought with a large enough effect; inconclusive means small, poorly fitted or top-dose-only effect, or another doubt; inactive means no such curve, though single readings can be large; an effect the other way counts as inactive or inconclusive.

Assays:
[1] = qHTS for compounds that reverse cellular toxicity of Amyloid beta (A-beta) peptide in yeast: LOPAC Validation Assay (AID 720559); conditions: Potency: rescue of growth toxicity;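 further: plate controls were DMSO for no effect and equimolar ferric chloride plus clioquinol rescue for full effect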
In short: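 Activity is expressed relative to DMSO and an equimolar ferric chloride/clioquinol mix. Compounds were pinned into medium with A-beta-expressing yeast, grown 48 hr at 30 C, then read by absorbance at 600 nm.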

[2] = qHTS for Activators of Parkin Expression: LOPAC Validation Assay (NLuc Reporter) (AID 720572; further: potency means the concentration at half of the fitted maximal effect)
In short: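 Neuronal line stably carrying a FLuc/NLuc coincidence reporter under the Parkin promoter, seeded 24 h, then dosed in 7-point series for 24 h at 37 C. NLuc luminescence read after FLuc; normalized to DMSO and positive control (100%).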

[3] = qHTS for Activators of Parkin Expression: LOPAC Validation Assay (FLuc Reporter) (AID 720573;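 further: 0% = DMSO and 100% = positive control compounds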)
In short: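 A neuronal cell line harbouring FLuc and NLuc reporters behind the Parkin promoter was exposed to compounds for 24 h. Firefly luciferase signal, measured after 10 min with detection reagent, was scaled to DMSO and positive-control wells.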

[4] = target: T1, Hexokinase-4 (Homo sapiens) + Glucokinase regulatory protein (Homo sapiens) (UniProt P35557+Q14397); test: qHTS assay for inhibitors of recombinant human GCK-GKRP interaction: Diaphorase-coupled assay (AID 743205)
T1 sequence (P35557 whole entry, looked up): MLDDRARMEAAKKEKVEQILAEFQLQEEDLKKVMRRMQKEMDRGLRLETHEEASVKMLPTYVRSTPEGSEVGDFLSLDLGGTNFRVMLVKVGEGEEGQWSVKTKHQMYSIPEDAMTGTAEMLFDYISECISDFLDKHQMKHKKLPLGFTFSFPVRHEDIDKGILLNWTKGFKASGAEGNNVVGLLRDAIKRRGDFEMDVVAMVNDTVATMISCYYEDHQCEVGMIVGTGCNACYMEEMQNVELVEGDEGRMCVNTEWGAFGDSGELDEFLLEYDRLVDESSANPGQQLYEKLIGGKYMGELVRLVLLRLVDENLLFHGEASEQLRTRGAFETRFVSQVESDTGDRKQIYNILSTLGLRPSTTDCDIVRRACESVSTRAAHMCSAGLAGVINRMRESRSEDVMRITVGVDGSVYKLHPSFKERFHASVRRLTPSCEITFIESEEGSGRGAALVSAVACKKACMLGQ
T1 sequence (Q14397 whole entry, looked up): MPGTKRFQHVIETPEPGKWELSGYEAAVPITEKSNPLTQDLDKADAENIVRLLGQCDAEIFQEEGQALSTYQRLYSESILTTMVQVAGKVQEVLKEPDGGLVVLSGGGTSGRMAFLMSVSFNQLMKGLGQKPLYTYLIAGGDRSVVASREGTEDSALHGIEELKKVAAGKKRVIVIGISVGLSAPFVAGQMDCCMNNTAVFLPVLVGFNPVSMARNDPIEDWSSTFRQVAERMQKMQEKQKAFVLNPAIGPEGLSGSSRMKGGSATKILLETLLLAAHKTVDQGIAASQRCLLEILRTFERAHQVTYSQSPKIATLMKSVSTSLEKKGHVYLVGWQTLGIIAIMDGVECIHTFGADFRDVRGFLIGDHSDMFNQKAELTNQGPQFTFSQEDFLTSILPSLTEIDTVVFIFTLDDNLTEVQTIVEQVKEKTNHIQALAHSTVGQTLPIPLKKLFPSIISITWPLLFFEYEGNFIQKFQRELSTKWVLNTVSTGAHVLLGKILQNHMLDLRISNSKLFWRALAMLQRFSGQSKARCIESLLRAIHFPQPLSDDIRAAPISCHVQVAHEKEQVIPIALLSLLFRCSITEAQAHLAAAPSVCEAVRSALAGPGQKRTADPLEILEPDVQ
In short: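 Inhibitors of the GCK–GKRP complex relieve GKRP suppression of GCK, detected through a G6PDH–diaphorase cascade reducing resazurin. Human GST-GCK and FLAG-GKRP are used at 10 nM with 5 mM glucose and 0.4 mM ATP.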

[5] = target: T1, Hexokinase-4 (Homo sapiens) + Glucokinase regulatory protein (Homo sapiens); test: qHTS assay for inhibitors of recombinant human GCK-GKRP interaction: ADP-Glo assay (AID 743206);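 further: plate controls were DMSO plus enzyme for no effect and no enzyme for full effect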
In short: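 GST-GCK and FLAG-GKRP (15 nM each in the dispensed mix, with 2 uM S6P) react with 0.4 mM ATP and 5 mM glucose (final) in Hepes pH 7.6 for 60 min at room temperature. ADP is measured by ADP-Glo luminescence.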

[6] = target: T1, Hexokinase-4 (Homo sapiens) + Glucokinase regulatory protein (Homo sapiens); test: qHTS assay for inhibitors of recombinant human GCK-GKRP interaction: HTRF assay (AID 743207); further: potency means the concentration at half of the fitted maximal effect
In short: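 Steps: dispense GCK–GKRP complex (5 nM each, GST- and FLAG-tagged) with 2 uM S6P; pin in compounds; add XL665/Eu-cryptate-labelled antibodies; incubate 60 min at room temperature; read time-resolved FRET at 665 and 615 nm.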

[7] = qHTS Assay for Identifying Gametocytocidal Compounds (AID 743244); further: potency means the concentration at half of the fitted maximal effect;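 on max response: on the % scale 0 is the no-effect control and ±100 the full control effect; actives lower the fluorescent signal which means gametocytes are killed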; conditions: P. falciparum 3D7 stage III-V gametocytes, alamarBlue, 72 h; max response: stronger effect = lower value
In short: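 Fluorescence at Ex 525/Em 598 nm, recorded 24 h after alamarBlue addition, reports residual metabolic activity of 3D7 gametocytes (stages III–V) following 72 h compound exposure at 37 °C, 5% CO2.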

[8] = target: Arylsulfatase A (Homo sapiens) (UniProt P15289); test: qHTS screen for enhancers of Arylsulfatase A (ASA1): LOPAC Validation Assay (AID 720538)
Chain of Arylsulfatase A (Homo sapiens) (P15289 whole entry, looked up): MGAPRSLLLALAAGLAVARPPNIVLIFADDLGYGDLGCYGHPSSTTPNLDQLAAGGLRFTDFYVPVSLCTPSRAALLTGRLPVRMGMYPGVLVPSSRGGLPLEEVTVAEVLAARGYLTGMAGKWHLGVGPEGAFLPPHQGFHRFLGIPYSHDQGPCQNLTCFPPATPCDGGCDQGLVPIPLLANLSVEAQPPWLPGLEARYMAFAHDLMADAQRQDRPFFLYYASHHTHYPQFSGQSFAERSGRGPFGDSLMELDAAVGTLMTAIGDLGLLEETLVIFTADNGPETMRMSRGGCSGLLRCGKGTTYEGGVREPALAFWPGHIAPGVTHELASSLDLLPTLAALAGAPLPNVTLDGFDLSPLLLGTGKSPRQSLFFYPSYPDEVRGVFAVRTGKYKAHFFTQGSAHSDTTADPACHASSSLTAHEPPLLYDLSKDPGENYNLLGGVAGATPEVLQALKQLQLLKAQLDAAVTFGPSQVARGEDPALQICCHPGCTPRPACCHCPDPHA
In short: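 First, ASA-I179S fibroblasts from an MLD patient adhered for 6 hrs. Next, compounds were added for 48h. Then pNCS substrate (0.5mM final) with lysis buffer reacted 14h at room temperature before NaOH stop and fluorescence measurement.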

[9] = qHTS profiling for inhibitors of Plasmodium falciparum (3D7) proliferation (AID 743322; call rule not given here;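 further: infected erythrocytes exposed to compound for 72 h before lysis; 100% = DMSO vehicle wells and 0% = 0.29 µM artemisinin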); conditions: P. falciparum 3D7 proliferation; at 28.7 µM (top of the series) unless noted
In short: (§1)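 Erythrocytes infected with P. falciparum (0.3% parasitemia, 2.5% hematocrit) incubated with compounds 72 h at 37 C, 5% CO2. Lysis with saponin/Triton buffer containing SYBR Green I, overnight at room temperature in the dark; DNA fluorescence (485/535 nm) normalised to 0.29 uM artemisinin and DMSO.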

[10] = qHTS profiling for inhibitors of Plasmodium falciparum (DD2) proliferation (AID 743323; call rule not given here); conditions: lower = more inhibition; at 28.7 µM (top of the series) unless noted
In short: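 1536-well qHTS; infected RBCs 0.3% parasitemia/2.5% Hct final; cpd 72 h 37 C 5% CO2; lysis buffer + SYBR Green I, o/n RT dark; FI 485/535; norm. to 0.29 uM artemisinin and DMSO, plate-stack corrected.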

[11] = qHTS profiling for inhibitors of Plasmodium falciparum (HB3) proliferation (AID 743324); conditions: Plasmodium falciparum HB3 blood-stage proliferation; at 28.7 µM (top of the series) unless noted;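 further: 100% = DMSO vehicle wells and 0% = artemisinin-treated control wells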
In short: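 P. falciparum HB3 grown in erythrocytes (0.3% parasitemia, 2.5% hematocrit final) with compound for 72 h at 37 C, 5% CO2. Parasite DNA detected by SYBR Green after saponin/triton lysis overnight; normalized to 0.29 uM artemisinin and DMSO.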

[12] = qHTS profiling of the MIPE4 collection as inhibitors of Plasmodium falciparum (3D7) proliferation (AID 743344; call rule not given here;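 further: scaled between DMSO vehicle wells and 0.29 µM artemisinin as full inhibition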); conditions: P. falciparum 3D7 in erythrocytes, SYBR Green DNA fluorescence, 72 h; at 28.5 µM (top of the series)
In short: as §1

[13] = qHTS profiling of the MIPE4 collection as inhibitors of Plasmodium falciparum (DD2) proliferation (AID 743345; call rule not given here); conditions: P. falciparum Dd2 in erythrocytes, SYBR Green DNA, 72 h; at 28.5 µM (top of the series)
In short: as §1

[14] = qHTS profiling of the MIPE4 collection as inhibitors of Plasmodium falciparum (DD2) proliferation (Rep 2) (AID 743346; call rule not given here); conditions: P. falciparum Dd2 in erythrocytes, SYBR Green DNA, 72 h; at 28.5 µM (top of the series)
In short: as §1

[15] = qHTS profiling of the MIPE4 collection as inhibitors of Plasmodium falciparum (HB3) proliferation (AID 743347; call rule not given here;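 further: plate controls were DMSO vehicle wells for no effect and artemisinin wells for full effect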); conditions: P. falciparum HB3 in erythrocytes, SYBR Green DNA, 72 h; at 28.5 µM (top of the series)
In short: as §1

[16] = qHTS assay for small molecule agonists of the antioxidant response element (ARE) signaling pathway measured by Nrf2-dependant transcriptional activity (AID 720636; active means well fitted curve in the direction sought with a large enough effect in the repeat runs; an effect the other way counts as inactive or inconclusive;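 further: HepG2 cells with an ARE-driven luciferase reporter; % of control where 0% means no effect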)
In short: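 In HepG2 cells engineered with an Nrf2-responsive luciferase gene, ARE induction was quantified as luminescence after 16 hr compound treatment at 37 C.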

[17] = qHTS assay for small molecule antagonists of the retinoid-related orphan receptor gamma (ROR-gamma) signaling pathway - cell viability counter screen (AID 720652; active means well fitted curve in the direction sought with a large enough effect in the repeat runs; an effect the other way counts as inactive or inconclusive;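 further: CHO reporter cells with doxycycline-induced ROR-gamma expression; compound exposure lasted 16 hr before ATP read; on the % scale 0 is the no-effect control and ±100 the full control effect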)
In short: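 Cytotoxicity is quantified via intracellular ATP (CellTiter-Glo luminescence) in doxycycline-induced CHO ROR response element-luciferase reporter cells treated with compound for 16 hr at 37 C, 5% CO2.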

[18] = qHTS assay for small molecule agonists of the antioxidant response element (ARE) signaling pathway measured by Nrf2-dependant transcriptional activity - cell viability counter screen (AID 720653; active means well fitted curve in the direction sought with a large enough effect in the repeat runs; an effect the other way counts as inactive or inconclusive; further: on the % scale 0 is the no-effect control and ±100 the full control effect); conditions: ARE-bla HepG2 viability, CellTiter-Glo ATP luminescence, 16 h; max response: stronger effect = lower value
In short: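 ARE-bla HepG2 cells (2,000/well) rested 5 hrs at 37C/5% CO2, then exposed to compounds in DMSO for 16 hrs. Viability was read in the same wells as intracellular ATP by luminescence, 30 min at room temperature after reagent addition.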

[19] = qHTS assay for cell viability of HEK293 cells (AID 743288); conditions: ATP luminescence (CellTiter-Glo), 18 h; max response: stronger effect = lower value; further: on the % scale 0 is the no-effect control and ±100 the full control effect; nearly all actives have a fitted effect of over 50% in size
In short: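 The Tox21 protocol used parental HEK293 cells treated for 18 h at 37 C with compounds delivered by pintool; ATP-coupled luminescence after 30 min at room temperature gave viability.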

[20] = qHTS assay for cell viability of the p53RE-bla HCT-116 cell line (AID 743292); further: on the % scale 0 is the no-effect control and ±100 the full control effect; nearly all actives have a fitted effect of over 55% in size
In short: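 Intracellular ATP of p53RE-bla HCT-116 cells measured by luciferase luminescence following 16 h compound incubation at 37 C; DMSO-only wells served as vehicle controls.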

NCCCCC(=O)O
inactive: Potency [1] | Potency [2] | Potency [3] | outcome [4] | Potency [5] | Potency [6]

COc1cc(C(O)CO)ccc1OS(=O)(=O)O (configuration not stated)
inactive: Potency [1] | Potency [2] | Potency [3] | outcome [4] | Potency [5] | Potency [6] | max response [7] 2.33%

CC(C)NC[C@H](O)COc1cccc2[nH]ccc12
inactive: Potency [8] | Potency [1] | max response [7] 4.63%

CC[C@@H](C)[C@H]1O[C@]2(CC[C@H]1C)C[C@@H]1C[C@@H](CC=C(C)[C@@H](O[C@H]3C[C@H](OC)[C@@H](O[C@H]4C[C@H](OC)[C@@H](O)[C@H](C)O4)[C@H](C)O3)[C@@H](C)C=CC=C3CO[C@@H]4[C@H](O)C(C)=C[C@@H](C(=O)O1)[C@]34O)O2
35.5%: parasite growth, % of DMSO control [12]
12.5%: growth, % of control [15]
-0.0225%: activity, percent of control [10]
inactive: Potency [8] | outcome [4] | Potency [5] | Potency [6]
-0.425%: remaining proliferation (% of control), lower = more inhibition [11]
6.32%: parasite growth remaining, % of DMSO control (lower = more inhibition) [13]
-0.904%: remaining parasite growth % (stronger effect = lower value) [9]
active: Potency [7] 2.64 µM
38.4%: parasite growth, % of control (lower = inhibition) [14]

OCC1O[C@H]([S-])[C@H](O)[C@@H](O)[C@@H]1O.[Au+] (some centres not stated)
active: Potency [2] 16.4 µM | Potency [6] 15.8 µM | Potency [7] 2.82 µM
inactive: Potency [1] | Potency [3] | outcome [4] | Potency [5]

CN(C)c1ccc(/C=C2\C(=O)Nc3ccccc32)cc1
inactive: Potency [8] | Potency [1] | outcome [4] | Potency [5]

CNCC[C@H](Oc1ccc(C(F)(F)F)cc1)c1ccccc1
inactive: Potency [1] | Potency [2] | Potency [3] | outcome [4] | Potency [5] | Potency [6]

CN(C)CCC(c1ccc(Cl)cc1)c1ccccn1 (configuration not stated)
105%: parasite growth, % of DMSO control [12]
78.9%: growth, % of control [15]
38.1%: parasite growth, % of control (lower = inhibition) [14]
inactive: Potency [1] | Potency [2] | Potency [3] | Potency [16] | Potency [17] | max response [18] -2.73% | outcome [4] | Potency [5] | Potency [6] | max response [19] -8.98% | Potency [20]
70.9%: parasite growth remaining, % of DMSO control (lower = more inhibition) [13]

OCC1O[C@H](O)C(Cl)C(O)C1O (some centres not stated)
inactive: Potency [8] | Potency [1] | Potency [3] | outcome [4] | Potency [5] | max response [7] 14.4%

N.N.O=C(O)C1(C(=O)O)CCC1.[Pt]
inactive: Potency [1] | Potency [2] | Potency [3] | outcome [4] | Potency [5] | Potency [6] | max response [7] -4.37%

N.N.N.N.N.N.N.N.N.N.N.N.N.N.O.O.[Ru+4].[Ru+5].[Ru+5]
inactive: Potency [1] | Potency [3] | outcome [4] | Potency [5]

COc1ccccc1CNCCCCCCNCCCCCCCCNCCCCCCNCc1ccccc1OC
active: Potency [7] 1 µM
inactive: Potency [1] | Potency [2] | Potency [3] | outcome [4] | Potency [5] | Potency [6]

CN1CC(=O)N/C1=N/C(=O)Nc1cccc(Cl)c1
102%: remaining parasite growth % (stronger effect = lower value) [9]
inactive: Potency [1] | Potency [2] | Potency [3] | outcome [4] | Potency [5] | Potency [6] | max response [7] 11.6% and 35.9%
106%: activity, percent of control [10]

O=C(O)CC1CC(c2ccccc2)=NO1 (configuration not stated)
inactive: Potency [1] | Potency [3] | outcome [4] | Potency [5] | Potency [6]

NC(=S)c1ccc[n+]([C@@H]2O[C@@H](COP(=O)([O-])OP(=O)(O)OC[C@H]3O[C@@H](n4cnc5c(N)ncnc54)[C@H](OP(=O)(O)O)[C@@H]3O)C(O)C2O)c1 (some centres not stated)
inactive: Potency [1] | Potency [2] | Potency [3] | outcome [4] | Potency [5] | Potency [6] | max response [7] 5.56%

NC[C@@H]1O[C@H](C23CC4CC(CC(C4)C2)C3)Cc2c1ccc(O)c2O
active: Potency [7] 1 µM
inactive: Potency [1] | Potency [2] | Potency [3] | outcome [4] | Potency [5]

CC1CN(S(=O)(=O)c2cccc3cnccc23)CCN1 (configuration not stated)
inactive: Potency [1] | Potency [2] | Potency [3] | outcome [4] | Potency [5] | Potency [6] | max response [7] 23.3%

O=C(O)c1cc(=O)c2c(Cl)cc(Cl)cc2[nH]1
inactive: Potency [1] | Potency [3] | outcome [4] | Potency [5] | Potency [6] | max response [7] 14.4%

C=CC(C)=C[C@@]1(C)SC(=O)C(C)=C1O
inactive: Potency [1] | Potency [2] | Potency [3] | outcome [4] | Potency [5] | max response [7] 15.5%
98%: remaining parasite growth % (stronger effect = lower value) [9]
151%: parasite growth, % of control (lower = inhibition) [14]
98.9%: parasite growth, % of DMSO control [12]
98.3%: activity, percent of control [10]
108%: parasite growth remaining, % of DMSO control (lower = more inhibition) [13]
92.5%: remaining proliferation (% of control), lower = more inhibition [11]
77.3%: growth, % of control [15]

Fc1cccc(/C=N/N=C/c2cccc(F)c2)c1
inactive: Potency [1] | Potency [2] | outcome [4] | Potency [5] | Potency [6] | max response [7] 22.7%

c1ccc2sc(SSc3nc4ccccc4s3)nc2c1
inactive: Potency [16] | Potency [17] | max response [18] -3.31% and 10.5% | max response [7] 10.7% | max response [19] -16% and 1.48% | Potency [20]

CNC(=O)[C@H]1O[C@@H](n2cnc3c(NCc4cccc(I)c4)ncnc32)[C@H](O)[C@@H]1O
inactive: Potency [1] | Potency [2] | Potency [3] | outcome [4] | Potency [5] | Potency [6] | max response [7] 55.6%

CC(C)(C=O)Cc1cc(C(C)(C)C)c(O)c(C(C)(C)C)c1
inactive: Potency [1] | Potency [2] | Potency [3] | outcome [4] | Potency [5] | max response [7] 8.22%
